The text below walks through data of PubChem BioAssay AID624483 (NMMLSC, 2012).

Among all 360,000 compounds or so, about 11,000 (3.1%) were called active. Another 2% or so got no clear call; they are omitted. Rule as the data show it: active = fluorescence intensity above about 16000; inconclusive = no clear call, values can overlap the other calls; inactive = below that. Shown is part of a subset that was picked to be rich in actives.

This test is described as follows: counter-screen for toxin protease inhibitors: compound fluorescence, primary screen, artefact control for toxin protease inhibitor project, biochemical, multiplex microsphere, HTS (AID 624483). Particulars: compound autofluorescence counterscreen, microsphere flow cytometry; hits give high values. In general terms: The purpose of a counterscreen is to sort out artefacts and off-target activity.
Take `COc1cc(NC(=O)CN2C(=O)NC(C)(c3ccc(OC(F)F)cc3)C2=O)cc(OC)c1OC` (stereo not drawn): the fluorescence intensity was 3820 (inactive). Take `O=C(COc1ccc2c(C(F)(F)F)cc(=O)oc2c1)Nc1ccc2c(c1)OCCO2`: the fluorescence intensity was 23100 (active). In the case of `OC(c1ccc(Cl)cc1)C(CN1CCOCC1)c1ccccc1` (stereo not drawn), the fluorescence intensity is 3680 (inactive). Take `CCC(=NCc1ccco1)c1c(O)n(Cc2ccccc2)c(=O)[nH]c1=O`: the fluorescence intensity is 16900 (active). As for `CN(Cc1ccccc1F)c1cc2c(c3c1ccn3C)C1CCC2O1` (stereo not drawn), the fluorescence intensity was 5510 (inactive). On to `COc1ccc(-c2csc(Nc3cccc(C)n3)n2)cc1OC`, for which the fluorescence intensity was 3770 (inactive). With `OC[C@@H]1CN(C2CCCC2)C[C@H](n2cnc3c(NC4CCC4)ncnc32)O1`, the fluorescence intensity was 2860 (inactive). In the case of `CC1CCC(NC(=O)c2ccc(N3CCCC3=O)cc2)CC1` (stereo not drawn), the fluorescence intensity was 21800 (active).

Regarding `CCCCC(CC)C(=O)Nc1ccc(Cl)cn1` (stereo not drawn), the fluorescence intensity was 21400 (active). With `Cc1noc(C)c1C(=O)OCC(=O)N1CCN(S(=O)(=O)c2ccc3ccccc3c2)CC1`, the fluorescence intensity was 4540 (inactive). To `Cc1ccc(/C=N/NC(=O)Cn2ccc(C(F)(F)F)n2)o1` belongs 2150 (inactive). Turning to `NS(=O)(=O)c1ccc(CCNC(=O)c2ccc(Cl)c(S(=O)(=O)N3CCCCCC3)c2)cc1`, the fluorescence intensity is 4250 (inactive).

In the case of `Cc1nc(SCC(=O)N2CCc3ccccc3C2)c2c(C)c(C)sc2n1`, the fluorescence intensity is 5870 (inactive). On to `CCCCCCNC(=O)CSc1nccn1Cc1ccccc1`, for which the fluorescence intensity is 9260 (inactive). In the case of `O=S1(=O)C[C@@H](N2CCN(CCO)CC2)[C@H](COCc2ccccc2)N1`, the fluorescence intensity is 4260 (inactive). Turning to `CCOc1ncccc1C(=O)N(C)CC(=O)Nc1ccc(F)cc1`, the fluorescence intensity was 2630 (inactive). In the case of `COc1cccc(NC(=O)N2CCC(NC(=O)C(Cc3cccc(C)c3)NC(C)=O)CC2)c1` (stereo not drawn), the fluorescence intensity is 3850 (inactive). In the case of `COc1ccccc1CC1(C)C(=O)Nc2ccc(OC(F)(F)F)cc21` (stereo not drawn) it was 3460 (inactive); in that of `CCCNC(=O)C1(C)CCCN(Cc2c(C)nn(-c3ccccc3)c2C)C1` (stereo not drawn), 3870 (inactive). `O=S(=O)(NCc1ccccc1)c1ccc(S(=O)(=O)N2CCCC2)cc1`: the fluorescence intensity was 4970 (inactive).

As to `O=C(c1cc(S(=O)(=O)N2CCOCC2)ccc1Cl)N1CCOCC1`, the fluorescence intensity was 5390 (inactive). To `Oc1ccc2nc(Cc3ccccc3)[nH]c2c1` belongs 4090 (inactive); to `CC(C)C(OC(=O)c1cccs1)C(=O)NC1CCCCC1` (stereo not drawn), 9640 (inactive); to `CCOC(=O)c1cnc(-n2nc(C)cc2C)nc1-n1nc(C)cc1C`, 16800 (active).

As for `O=C(CNC(=O)COc1ccccc1)NCCc1ccccn1`, the fluorescence intensity was 3410 (inactive). As to `CC(C)(C)NS(=O)(=O)c1ccc(NC(=O)C2CCCO2)cc1` (stereo not drawn), the fluorescence intensity is 3950 (inactive). `COc1ccc(N2CCN(C(=O)c3cn(C)c4ccc(S(=O)(=O)N5CCOCC5)cc4c3=O)CC2)cc1`: the fluorescence intensity is 5270 (inactive).

Take `CCOc1cccc(=O)c2c(C)n(CC3CCCO3)c(C)c12` (stereo not drawn): the fluorescence intensity is 22100 (active). As to `CCc1ccc(C(=O)COC(=O)c2ccco2)cc1`, the fluorescence intensity was 5070 (inactive). As for `COc1cccc(C(O)c2nc(-c3ccc(C)c(C)c3)cs2)c1` (stereo not drawn), the fluorescence intensity is 3830 (inactive).

`COc1ccc(NC(=O)c2oc3ccc(S(=O)(=O)N4CCOCC4)cc3c2C)cc1`: the fluorescence intensity was 4190 (inactive). With `O=C(NCC1CCCO1)/C(=C/c1ccc(Cl)cc1)NC(=O)c1ccccc1` (stereo not drawn), the fluorescence intensity was 2550 (inactive). In the case of `CCOC(=O)CSc1nnc(CNC(=O)c2cccs2)n1-c1ccccc1`, the fluorescence intensity is 24300 (active). As to `COc1cccc(N(CC(=O)NC2CCCC2)C(=O)Cn2nnc(-c3ccc(C)o3)n2)c1`, the fluorescence intensity is 5040 (inactive). To `COC(=O)C(C)Oc1ccc2c(-c3cccc([N+](=O)[O-])c3)cc(=O)oc2c1` (stereo not drawn) belongs 21200 (active). In the case of `Cn1c(NCc2cccnc2)nc2cc(-c3ccc(F)cc3)sc2c1=O` it was 2810 (inactive); in that of `Cc1cc2nc(-c3ccc(Cl)cc3)c(Cc3cccc(F)c3)n2c(C)c1Br`, 6020 (inactive).

For the compound `C=CCn1c(COc2ccccc2F)nnc1SCC(=O)N1CC(=O)Nc2ccccc21`, the fluorescence intensity was 19900 (active).

As for `COc1ccc(NC(=O)C2Cc3c(-c4cccc(NC(C)=O)c4)ccnc3O2)cc1OC` (stereo not drawn), the fluorescence intensity is 3970 (inactive). For `CCOC(=O)N1CCN(C(=O)c2cn(C)c3ccc(S(=O)(=O)N(CC)CC)cc3c2=O)CC1`, the fluorescence intensity was 2950 (inactive). Take `COc1ccccc1C(=O)Nc1ccc(Nc2ccccc2)cc1`: the fluorescence intensity was 4350 (inactive). `CCN(CC)Cc1c(C(=O)OC)nnn1-c1nonc1N`: the fluorescence intensity was 2240 (inactive). For the compound `CC(=O)Nc1cc(-c2cccc(CO)c2)cn2c(-c3cccc(C(F)(F)F)c3)cnc12`, the fluorescence intensity was 3820 (inactive).

On to `C[C@H]1CN([C@@H](C)CO)C(=O)Cc2cc(NS(C)(=O)=O)ccc2O[C@@H]1CN(C)CC1CC1`, for which the fluorescence intensity is 3570 (inactive). For the compound `COc1ccc(-c2ccc(C(=O)NC(C)C)c3occc23)c(C)c1`, the fluorescence intensity was 3110 (inactive). Turning to `Cc1ccc(S(=O)(=O)NCC(=O)N(CC(=O)NC(C)(C)C)Cc2cccs2)cc1`, the fluorescence intensity was 23500 (active).

For the compound `CC(C)Oc1cc(F)ccc1-c1cc(C(=O)Nc2ccc(F)cc2)[nH]n1`, the fluorescence intensity is 2820 (inactive). As for `COc1cc(OC)cc(-c2nc3nc(C)c(CCC(=O)NCc4ccco4)c(C)n3n2)c1`, the fluorescence intensity was 21000 (active).

Take `COCCn1c(SCc2nc3cc(OC)c(OC)cc3c(=O)[nH]2)nnc1-c1ccncc1`: the fluorescence intensity was 3550 (inactive). Regarding `OCCNCCCCOc1ccccc1F`, the fluorescence intensity is 23000 (active). Consider `Cc1nc(C(=O)Nc2ccc(Cl)cc2)sc1C1(C)CC(c2ccccc2)=NO1` (stereo not drawn), for which the fluorescence intensity was 3390 (inactive). For `CCCCCc1c(-c2ccc(OC)c(OC)c2)ncn1CCc1ccccc1OC`, the fluorescence intensity was 6300 (inactive). For `COC(=O)CCCCC1=CCC2C(=O)C=C(O)C2C1` (stereo not drawn), the fluorescence intensity was 6010 (inactive). `C#CCNC(=O)C[C@@H]1C[C@@]2(C(=O)OCC)CCCC=C2N(Cc2ccco2)C1=O`: the fluorescence intensity is 4250 (inactive). For `CC1(C2CC2)NC(=O)N(CC(=O)N2CCN(c3ccccc3F)CC2)C1=O` (stereo not drawn), the fluorescence intensity was 2860 (inactive). Consider `Cc1cc(N2CCN(c3ccc(F)cc3)CC2)n2ncnc2n1`, for which the fluorescence intensity was 3960 (inactive). Regarding `O=C1Nc2c(Br)cc(Br)cc2C1(O)N1CCOCC1` (stereo not drawn), the fluorescence intensity is 4310 (inactive).

For `CCCCc1nnc(NC(=O)CSc2nc(N)cc(=O)[nH]2)s1`, the fluorescence intensity is 4560 (inactive).
